In test [1] the target is Tyrosine-protein kinase SYK (Homo sapiens) (UniProt P43405). The settings on record: at 10 µM.
Test [2] has as its target T1, Mitogen-activated protein kinase kinase kinase 7 (Homo sapiens) (UniProt O43318).
T1 sequence (whole entry): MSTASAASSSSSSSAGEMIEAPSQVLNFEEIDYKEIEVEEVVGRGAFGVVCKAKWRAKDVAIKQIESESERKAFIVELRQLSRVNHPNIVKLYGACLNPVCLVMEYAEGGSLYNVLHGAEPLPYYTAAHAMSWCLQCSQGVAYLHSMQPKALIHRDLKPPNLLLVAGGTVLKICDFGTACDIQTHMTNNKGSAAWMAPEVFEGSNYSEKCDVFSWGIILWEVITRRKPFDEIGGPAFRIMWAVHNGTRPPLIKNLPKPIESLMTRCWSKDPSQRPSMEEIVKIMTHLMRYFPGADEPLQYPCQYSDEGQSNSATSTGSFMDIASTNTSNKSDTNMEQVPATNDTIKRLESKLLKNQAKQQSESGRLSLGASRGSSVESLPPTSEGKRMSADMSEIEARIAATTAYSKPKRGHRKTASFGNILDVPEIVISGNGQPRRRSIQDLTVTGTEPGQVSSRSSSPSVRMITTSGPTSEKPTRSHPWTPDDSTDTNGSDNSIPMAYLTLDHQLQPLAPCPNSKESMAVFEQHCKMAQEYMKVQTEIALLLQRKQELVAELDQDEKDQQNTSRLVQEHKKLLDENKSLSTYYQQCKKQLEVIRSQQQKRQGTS
Particulars: at 1 µM.

In test [3] the target is T1, Mitogen-activated protein kinase kinase kinase 7 (Homo sapiens). Particulars: at 10 µM.
In test [4] the target is T2, Serine/threonine-protein kinase TAO1 (Homo sapiens) (UniProt Q7L7X3).
T2 sequence (whole entry): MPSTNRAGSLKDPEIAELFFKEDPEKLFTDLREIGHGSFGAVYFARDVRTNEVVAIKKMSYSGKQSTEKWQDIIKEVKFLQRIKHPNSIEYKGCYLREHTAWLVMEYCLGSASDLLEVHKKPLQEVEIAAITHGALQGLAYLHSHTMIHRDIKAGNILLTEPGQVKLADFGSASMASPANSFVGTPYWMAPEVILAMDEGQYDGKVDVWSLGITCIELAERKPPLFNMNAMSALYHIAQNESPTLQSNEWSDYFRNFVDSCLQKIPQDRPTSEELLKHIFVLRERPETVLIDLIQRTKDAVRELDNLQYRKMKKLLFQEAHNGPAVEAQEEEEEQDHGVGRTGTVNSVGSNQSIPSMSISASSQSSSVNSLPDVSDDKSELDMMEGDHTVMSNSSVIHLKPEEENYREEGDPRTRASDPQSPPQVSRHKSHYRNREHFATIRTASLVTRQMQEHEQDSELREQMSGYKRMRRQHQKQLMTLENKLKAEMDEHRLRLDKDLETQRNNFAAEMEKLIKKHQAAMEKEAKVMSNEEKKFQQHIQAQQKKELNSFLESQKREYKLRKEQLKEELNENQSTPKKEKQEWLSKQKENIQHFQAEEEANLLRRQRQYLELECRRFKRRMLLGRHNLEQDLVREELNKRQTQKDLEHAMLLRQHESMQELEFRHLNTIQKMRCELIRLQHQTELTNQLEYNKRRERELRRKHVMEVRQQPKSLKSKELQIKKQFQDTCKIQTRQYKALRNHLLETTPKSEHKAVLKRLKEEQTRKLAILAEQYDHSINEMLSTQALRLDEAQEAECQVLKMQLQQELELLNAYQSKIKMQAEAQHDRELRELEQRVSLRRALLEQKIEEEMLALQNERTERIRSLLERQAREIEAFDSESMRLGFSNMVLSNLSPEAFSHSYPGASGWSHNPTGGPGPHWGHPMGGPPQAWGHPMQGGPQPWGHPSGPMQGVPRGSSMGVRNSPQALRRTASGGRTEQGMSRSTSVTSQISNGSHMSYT
Particulars: at 1 µM.

The target in test [5] is T2, Serine/threonine-protein kinase TAO1 (Homo sapiens). The settings on record: at 10 µM.
Test [6] concerns the target T3, Serine/threonine-protein kinase TAO2 (Homo sapiens) (UniProt Q9UL54).
T3 sequence (whole entry): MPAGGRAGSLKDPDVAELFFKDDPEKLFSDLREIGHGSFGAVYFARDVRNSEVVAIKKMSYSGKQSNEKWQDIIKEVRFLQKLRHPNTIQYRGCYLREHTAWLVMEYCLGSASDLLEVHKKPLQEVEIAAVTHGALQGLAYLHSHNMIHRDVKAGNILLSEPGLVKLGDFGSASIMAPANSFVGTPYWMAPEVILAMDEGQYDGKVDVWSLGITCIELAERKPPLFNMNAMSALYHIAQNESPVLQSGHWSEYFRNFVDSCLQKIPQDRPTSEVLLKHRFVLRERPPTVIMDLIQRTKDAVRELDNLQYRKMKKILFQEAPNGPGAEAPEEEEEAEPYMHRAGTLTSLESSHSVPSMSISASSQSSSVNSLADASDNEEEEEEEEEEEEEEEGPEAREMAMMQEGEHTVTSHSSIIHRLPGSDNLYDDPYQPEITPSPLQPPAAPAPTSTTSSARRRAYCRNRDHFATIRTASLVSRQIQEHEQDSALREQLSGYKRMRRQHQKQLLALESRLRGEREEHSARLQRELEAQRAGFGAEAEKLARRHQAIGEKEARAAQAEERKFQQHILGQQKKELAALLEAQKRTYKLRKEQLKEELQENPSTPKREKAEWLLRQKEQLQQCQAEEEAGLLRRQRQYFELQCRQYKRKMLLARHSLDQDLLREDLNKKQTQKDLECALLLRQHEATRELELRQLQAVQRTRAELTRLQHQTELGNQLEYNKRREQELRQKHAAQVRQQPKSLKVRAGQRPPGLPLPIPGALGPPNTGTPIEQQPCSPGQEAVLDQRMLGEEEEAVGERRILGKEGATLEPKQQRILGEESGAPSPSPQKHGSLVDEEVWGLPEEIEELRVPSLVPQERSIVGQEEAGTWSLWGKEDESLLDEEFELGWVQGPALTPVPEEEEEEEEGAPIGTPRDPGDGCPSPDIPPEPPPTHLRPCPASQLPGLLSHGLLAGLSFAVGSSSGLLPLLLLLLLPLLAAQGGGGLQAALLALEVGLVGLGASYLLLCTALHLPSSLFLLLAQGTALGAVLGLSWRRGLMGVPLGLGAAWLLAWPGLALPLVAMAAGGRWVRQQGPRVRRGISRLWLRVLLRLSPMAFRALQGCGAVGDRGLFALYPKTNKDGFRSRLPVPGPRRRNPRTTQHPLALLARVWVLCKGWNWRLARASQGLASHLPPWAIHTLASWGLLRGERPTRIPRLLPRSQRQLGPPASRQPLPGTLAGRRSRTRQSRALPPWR
The settings on record: at 1 µM.

In test [7] the target is T3, Serine/threonine-protein kinase TAO2 (Homo sapiens). The settings on record: at 10 µM.
Test [8] has as its target T4, Serine/threonine-protein kinase TAO3 (Homo sapiens) (UniProt Q9H2K8).
T4 sequence (whole entry): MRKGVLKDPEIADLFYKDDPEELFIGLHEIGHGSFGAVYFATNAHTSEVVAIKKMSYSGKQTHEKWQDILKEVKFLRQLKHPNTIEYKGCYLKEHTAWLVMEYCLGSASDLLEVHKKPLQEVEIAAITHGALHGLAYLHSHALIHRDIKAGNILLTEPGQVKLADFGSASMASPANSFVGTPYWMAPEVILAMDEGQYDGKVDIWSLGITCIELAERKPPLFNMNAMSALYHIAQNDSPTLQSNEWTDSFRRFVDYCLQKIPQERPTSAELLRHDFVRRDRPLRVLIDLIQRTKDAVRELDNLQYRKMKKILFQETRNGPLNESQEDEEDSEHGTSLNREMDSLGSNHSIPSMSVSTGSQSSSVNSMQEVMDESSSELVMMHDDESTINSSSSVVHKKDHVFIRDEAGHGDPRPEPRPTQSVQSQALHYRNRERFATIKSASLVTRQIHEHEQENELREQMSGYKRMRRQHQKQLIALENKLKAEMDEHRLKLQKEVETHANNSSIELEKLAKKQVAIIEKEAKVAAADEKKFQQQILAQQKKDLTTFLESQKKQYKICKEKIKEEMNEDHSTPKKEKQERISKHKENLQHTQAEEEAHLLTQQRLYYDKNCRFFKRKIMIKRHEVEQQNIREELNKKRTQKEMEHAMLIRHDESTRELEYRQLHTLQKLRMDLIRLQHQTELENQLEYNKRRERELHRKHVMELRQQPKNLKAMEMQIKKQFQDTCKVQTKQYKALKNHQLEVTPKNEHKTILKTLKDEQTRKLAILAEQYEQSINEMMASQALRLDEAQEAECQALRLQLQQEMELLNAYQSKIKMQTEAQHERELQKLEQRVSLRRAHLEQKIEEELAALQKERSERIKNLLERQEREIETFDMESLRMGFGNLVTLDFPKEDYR
Particulars: at 1 µM.

The target in test [9] is T4, Serine/threonine-protein kinase TAO3 (Homo sapiens). Particulars: at 10 µM.
The target in test [10] is T5, Serine/threonine-protein kinase TBK1 (Homo sapiens) (UniProt Q9UHD2).
T5 sequence (whole entry): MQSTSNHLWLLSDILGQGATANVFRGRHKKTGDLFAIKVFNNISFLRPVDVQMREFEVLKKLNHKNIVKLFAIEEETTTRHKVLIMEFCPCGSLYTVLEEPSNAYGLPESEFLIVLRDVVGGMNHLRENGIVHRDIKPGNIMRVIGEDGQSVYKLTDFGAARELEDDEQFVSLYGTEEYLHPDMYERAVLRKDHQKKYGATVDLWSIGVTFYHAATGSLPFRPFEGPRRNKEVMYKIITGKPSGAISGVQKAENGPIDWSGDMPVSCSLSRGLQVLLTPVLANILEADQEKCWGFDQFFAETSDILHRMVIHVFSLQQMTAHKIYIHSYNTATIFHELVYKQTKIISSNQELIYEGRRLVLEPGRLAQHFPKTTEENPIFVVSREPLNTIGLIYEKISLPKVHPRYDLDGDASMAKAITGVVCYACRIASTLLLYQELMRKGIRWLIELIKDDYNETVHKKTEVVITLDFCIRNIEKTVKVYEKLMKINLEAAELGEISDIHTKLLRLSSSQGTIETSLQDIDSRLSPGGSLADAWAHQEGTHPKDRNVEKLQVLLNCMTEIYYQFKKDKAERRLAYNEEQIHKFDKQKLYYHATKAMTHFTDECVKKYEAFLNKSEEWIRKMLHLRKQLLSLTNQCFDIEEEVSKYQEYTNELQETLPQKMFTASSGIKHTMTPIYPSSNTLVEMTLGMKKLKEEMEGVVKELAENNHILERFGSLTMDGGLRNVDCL
Particulars: at 1 µM.

For the compound `COc1cccc(-c2cc(=O)c3ccccc3o2)c1N`, the residual activity in test [1] amounted to 113%; in [2], 101%; in test [3], 98%; in test [4] it was 99%; in test [5], 85%; in test [6], 112%. For the same compound, the residual activity came out at 92% in test [7], 95% in [8], 87% in test [9] and 97% in test [10].

The values are drawn from ChEMBL document CHEMBL2218924, “A broad activity screen in support of a chemogenomic map for kinase signalling research and drug discovery” (Biochem J, 2013).
